# Measurements reported in the supplement of paper PMC13380429.
# Columns and labels:
# [1] = tested on: Vero E6 infected with SARS-CoV-2; assay: inhibition of SARS-CoV-2 cytopathic effect; higher = more antiviral protection, active = above 15; conditions: 48 h
# [2] = tested on: Vero E6 infected with SARS-CoV-2; assay: morphology score (similarity to uninfected cells); higher = more like uninfected cells; conditions: 24 h
SMILES,inhibition of SARS-CoV-2 cytopathic effect ([1]; 1 nM),inhibition of SARS-CoV-2 cytopathic effect ([1]; 8.33 nM),inhibition of SARS-CoV-2 cytopathic effect ([1]; 100 nM),inhibition of SARS-CoV-2 cytopathic effect ([1]; 833.33 nM),inhibition of SARS-CoV-2 cytopathic effect ([1]; 10000 nM),morphology score [2]
Clc1cccc(C(c2ccc3[nH]cnc3c2)n2ccnc2)c1 (configuration not stated) [liarozole],0.27% (inactive),3.78% (inactive),1.18% (inactive),1.7% (inactive),1.64% (inactive),–
O=C(Nc1ccc(C(O)(C(F)(F)F)C(F)(F)F)cc1)c1ccc(C(F)(F)F)cc1,0.8% (inactive),1.24% (inactive),0.25% (inactive),1.02% (inactive),1.6% (inactive),–
COC(=O)N[C@H](C(=O)N1CCC[C@H]1C(=O)Nc1ccc([C@@H]2CC[C@@H](c3ccc(NC(=O)[C@@H]4CCCN4C(=O)[C@@H](NC(=O)OC)C(C)C)cc3)N2c2ccc(C(C)(C)C)cc2)cc1)C(C)C [ombitasvir],-0.82% (inactive),-0.6% (inactive),-0.7% (inactive),-1.11% (inactive),-1.21% (inactive),–
CS(=O)(=O)N1CCc2c(-c3cnc(N)nc3)nc(N3CCOCC3)nc21,-2.71% (inactive),1.07% (inactive),1.27% (inactive),-3.9% (inactive),-8.89% (inactive),–
N#C[C@@H]1C[C@@H]2C[C@@H]2N1C(=O)[C@@H](N)C12CC3CC(CC(O)(C3)C1)C2,-1.01% (inactive),-0.66% (inactive),0.62% (inactive),0.34% (inactive),2.08% (inactive),–
CCOc1cc(C(=O)Nc2ccc(Cl)c(-c3nc4ccccc4[nH]3)c2)cc(OCC)c1OCC,2.95% (inactive),2.03% (inactive),0.45% (inactive),-3.49% (inactive),4.29% (inactive),–
O=[N+]([O-])c1cc2nc(O)c(O)nc2cc1[N+](=O)[O-],-4.28% (inactive),-0.96% (inactive),-0.81% (inactive),-1.99% (inactive),0.49% (inactive),–
CCOc1ccc2nc(SCCN3CCOCC3)[nH]c2c1 [afobazole],0.28% (inactive),0.47% (inactive),-1.23% (inactive),-0.04% (inactive),1.56% (inactive),–
CCCCCCCCCCCCCC(=O)OC(C)C [isopropyl-myristate],0.54% (inactive),0.41% (inactive),2.06% (inactive),1.1% (inactive),-0.15% (inactive),–
NC(=O)N1C(=O)/C(=C(\O)c2cccs2)c2cc(Cl)ccc21 [tenidap],1.19% (inactive),1.1% (inactive),0.33% (inactive),1.99% (inactive),-5.52% (inactive),–
CN(C)CCNc1nc2cc(O)ccc2c2c1C(=O)c1ccccc1-2,0.16% (inactive),1.19% (inactive),-1.3% (inactive),-7.91% (inactive),-23.6% (inactive),–
CS(=O)(=O)N1CCN(Cc2cc3nc(-c4cccc5[nH]ncc45)nc(N4CCOCC4)c3s2)CC1,-1.74% (inactive),-2.51% (inactive),6.27% (inactive),-5.78% (inactive),3.43% (inactive),–
Cc1ccc2c(c1)c1c(n2CCc2ccc(C)nc2)CCN(C)C1 [latrepirdine],1.25% (inactive),-0.5% (inactive),-0.92% (inactive),0.73% (inactive),0.87% (inactive),–
C[N@+]1(CC2CC2)CC[C@]23c4c5ccc(O)c4O[C@H]2C(=O)CC[C@@]3(O)[C@H]1C5 [methylnaltrexone],1.92% (inactive),-0.19% (inactive),1.95% (inactive),1.11% (inactive),1.64% (inactive),–
O=C(NC1(c2ccccc2)CC1)c1c(CN2CCC(N3CCCCC3)CC2)c(-c2cccc(C(F)(F)F)c2)nc2cc(Br)ccc12,1.74% (inactive),3.71% (inactive),1.73% (inactive),-4.53% (inactive),-13.1% (inactive),–
O=C(O)C1=CCCN(CCOC(c2ccc(C(F)(F)F)cc2)c2ccc(C(F)(F)F)cc2)C1,0.02% (inactive),0.95% (inactive),-2.81% (inactive),1.77% (inactive),0.32% (inactive),–
CCNCCS(=O)(=O)NC[C@@]1(c2ccccc2)SC(NC(=O)C(C)(C)C)=NN1C(=O)C(C)(C)C [litronesib],2.17% (inactive),5.24% (inactive),2.46% (inactive),0.96% (inactive),0.39% (inactive),–
C[C@H]1C[C@@H]2[C@H]([C@@H](O)C[C@@]3(C)[C@H]2CC[C@]3(O)C(=O)COC(=O)CCC(=O)O)[C@@]2(C)C=CC(=O)C=C12 [methylprednisolone-sodium-succinate],-0.2% (inactive),2.8% (inactive),0.5% (inactive),-0.11% (inactive),-2.89% (inactive),–
CCN(CC)CCNC(=O)c1cc(Br)c(N)cc1OC [bromopride],-3.41% (inactive),-1.83% (inactive),-0.25% (inactive),-3.5% (inactive),-1.74% (inactive),–
Cc1ncc(-c2ccnc(Nc3ccc(S(C)(=O)=O)cc3)n2)n1C(C)C,0.38% (inactive),-1.83% (inactive),-1.95% (inactive),6.02% (inactive),-2.7% (inactive),–

SMILES,inhibition of SARS-CoV-2 cytopathic effect ([1]; 1 nM),inhibition of SARS-CoV-2 cytopathic effect ([1]; 8.33 nM),inhibition of SARS-CoV-2 cytopathic effect ([1]; 100 nM),inhibition of SARS-CoV-2 cytopathic effect ([1]; 833.33 nM),inhibition of SARS-CoV-2 cytopathic effect ([1]; 10000 nM),morphology score [2]
Cc1ccc(Cl)c(OCC(O)CNC(C)(C)C)c1 (configuration not stated) [bupranolol],1.32% (inactive),-0.4% (inactive),-5.32% (inactive),-1.98% (inactive),-0.94% (inactive),–
C#C[C@]1(O)CC[C@H]2[C@@H]3CCC4=CC(=NO)CC[C@@H]4[C@H]3CC[C@@]21CC (mixture of isomers) [norelgestromin],-0.39% (inactive),-1.06% (inactive),1.68% (inactive),2.43% (inactive),2.14% (inactive),–
C[C@]12CC[C@H](O)CC1=CC[C@@H]1[C@@H]2CC[C@]2(C)C(=O)CC[C@@H]12 (10 µM),–,–,–,–,–,0.0986
COc1ccc(-c2ccc(=N)n(CCCC(=O)O)n2)cc1 [gabazine],0.8% (inactive),2.86% (inactive),5.99% (inactive),-1.31% (inactive),-0.62% (inactive),–
CC(C)(C)c1ccc(O)cc1 [4-tert-butylphenol],-0.71% (inactive),1.9% (inactive),-1.66% (inactive),2.45% (inactive),2.59% (inactive),–
Nc1nc(N)c2nc(-c3ccccc3)c(N)nc2n1 [triamterene],0.51% (inactive),2.72% (inactive),4.04% (inactive),0.17% (inactive),-2.92% (inactive),–
CN(C)N(C)C(=O)[C@@]1(Cc2ccccc2)CCCN(C(=O)[C@@H](Cc2c[nH]c3ccccc23)NC(=O)C(C)(C)N)C1 [anamorelin],-0.24% (inactive),-1% (inactive),9.14% (inactive),-2.12% (inactive),-0.05% (inactive),–
CC1Cc2ccccc2N1NC(=O)c1ccc(Cl)c(S(N)(=O)=O)c1 (configuration not stated) [indapamide],0.88% (inactive),2.8% (inactive),0.11% (inactive),1.3% (inactive),1.05% (inactive),–
COC(=O)N1CC[C@@H]2[C@H]1CCC[C@@]2(O)C#Cc1cccc(C)c1 [mavoglurant],0.66% (inactive),-0.18% (inactive),2.27% (inactive),-1.9% (inactive),-0.19% (inactive),–
COc1ccc(CNC(=O)c2cc(-c3cncc(C)c3)ncc2-c2nccs2)nc1OC,1.93% (inactive),4.06% (inactive),1.64% (inactive),-9.94% (inactive),3.12% (inactive),–
O=C(NCCCNc1nc(Nc2cccc(NC(=O)N3CCCC3)c2)ncc1I)c1cccs1,-2.02% (inactive),-0.75% (inactive),0.52% (inactive),-5.21% (inactive),-23.3% (inactive),–
Cc1nnc(-c2ccc3occ(-c4ccc([S+](C)[O-])cc4)c3c2)o1 (configuration not stated),0.61% (inactive),0.11% (inactive),-1.48% (inactive),1.56% (inactive),8.77% (inactive),–
NCCC(=O)N[C@@H](Cc1c[nH]cn1)C(=O)O [carnosine],-0.87% (inactive),-1.74% (inactive),-2.85% (inactive),-2.56% (inactive),-17.4% (inactive),–
CCOC(=O)c1c(CSc2ccccc2)n(C)c2cc(Br)c(O)c(CN(C)C)c12 [arbidol],-1.24% (inactive),3.62% (inactive),2.92% (inactive),4.8% (inactive),3.91% (inactive),–
CC(O)CN1CCN(CC(=O)[O-])CCN(CC(=O)[O-])CCN(CC(=O)[O-])CC1.[Gd+3] (configuration not stated) [gadoteridol],0.66% (inactive),-0.76% (inactive),0.17% (inactive),0.32% (inactive),-3.99% (inactive),–
CCCN(CCc1cccs1)[C@H]1CCc2c(O)cccc2C1 [rotigotine],0.32% (inactive),-0.89% (inactive),1.13% (inactive),-1.26% (inactive),-6.53% (inactive),–
O=C(O)c1ccccc1Nc1cc(Cl)ccc1C(=O)O [lobenzarit],0.49% (inactive),-0.08% (inactive),0.37% (inactive),2.27% (inactive),-3.63% (inactive),–
COc1cc(/C=C/C(=O)O)ccc1O [ferulic-acid],2.44% (inactive),-0.76% (inactive),-1.01% (inactive),3% (inactive),-0.17% (inactive),–
O=P(O)(O)CN(CCN(CP(=O)(O)O)CP(=O)(O)O)CP(=O)(O)O,-3.44% (inactive),0.56% (inactive),-0.33% (inactive),2.43% (inactive),-1.39% (inactive),–
